Source: PubChem BioAssay
Shown are actives, neighbours in structure and some others; about 4.6% of the full set was active somewhere.
tim23-1 inh: inhibits growth of tim23-1 mutant yeast; S. cerevisiae tim23-1 growth, BacTiter-Glo luminescence, 24 h; inhibition, % at 20 µM; AID 463212; 330,000 compounds, 1.3% hits;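 active means growth inhibition of the mutant yeast at or above 50%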;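 further: temperature-sensitive mutant grown at 25 °C; plate controls were DMSO-treated mutant yeast for no effect and medium wells lacking yeast for full effect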
TIM10 inh: inhibits growth of TIM10 yeast strain | S. cerevisiae TIM10 strain growth, BacTiter-Glo luminescence, 24 h | inhibition, % at 10 µM | 330,000 compounds, 1.4% hits | AID 463195;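 active means inhibition of 40% or more at the single tested concentration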;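 further: wild-type TIM10 isogenic control strain grown at permissive 25 °C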
SKKanGAS inh: inhibitors of SKKanGAS S. pyogenes growth in kanamycin (SK-promoter or general growth effect). BacTiter-Glo, 6 h. inhibition, % at 7.5 µM. 300,000 compounds, 1.3% hits. AID 1662;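 active means mean replicate score, as percent of positive control median, at least 50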;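 further: strain carries kanamycin resistance gene driven by streptokinase promoter and grows in 40 µg/ml kanamycin; loss of luminescence reflects streptokinase promoter inhibition or plain growth inhibition; 0% = median of DMSO wells and 100% = positive control at its reference dose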
tim10-1 inh: inhibits growth of tim10-1 mutant yeast; S. cerevisiae tim10-1 ts strain growth, BacTiter-Glo, 24 h; inhibition, % at 20 µM; 330,000 compounds, 2.2% hits;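 active means inhibition of at least 40%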;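 further: mutant grown at 25 °C; 0% = DMSO wells with yeast and 100% = wells holding no yeast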
NALP3 yeast inh: blocks the NALP3 inflammasome reconstituted in yeast | Yeast reconstituted NLRP3/ASC/caspase-1, beta-gal luminescence, 24 h | inhibition, % at 10 µM | 330,000 compounds, 0.39% hits | AID 2825;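 active means inhibition of 50% or more; inactive means inhibition below 50%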;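 further: plate controls were induced DMSO wells for no effect and uninduced yeast grown without galactose for full effect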
tim10-1 confirm: confirmation of tim10-1 mutant yeast growth inhibitors; S. cerevisiae tim10-1 ts strain growth, BacTiter-Glo, 24 h; shares compounds with tim10-1 inh; 7,400 compounds, 56% hits; inhibition, % at 20 µM;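 active means inhibition of yeast growth at or above a set limit in either of two repeat tests at 20 µM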;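 further: tim10-1 mutant grown at permissive 25 °C to find synthetic lethal compounds; 0% = DMSO yeast wells and 100% = medium wells without yeast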
Active calls of the source: *.

For COc1ccc(NC(=S)/N=C(\N)Nc2nc(C)c3ccc(C)cc3n2)cc1 the results were tim23-1 inh 13, TIM10 inh 29, SKKanGAS inh -2, tim10-1 inh 40*, NALP3 yeast inh 29 and tim10-1 confirm 26.
For CC(=O)c1ccc(OCCCC(=O)Nc2nnc(C3CC3)s2)cc1 the results were tim23-1 inh -11, TIM10 inh -19, tim10-1 inh -11 and NALP3 yeast inh 17.
Screening CCOc1ccc(-n2c(SCc3nc(-c4ccc(C)cc4)no3)nnc2-c2ccncc2)cc1 returned tim23-1 inh 25, TIM10 inh 39, SKKanGAS inh -8, tim10-1 inh 35 and NALP3 yeast inh 9.
Screening COc1ccc(C(=O)CSc2ccc(-c3ccccc3)nn2)cc1 returned tim23-1 inh 21, TIM10 inh 7, SKKanGAS inh -10, tim10-1 inh -15 and NALP3 yeast inh 31.
For O=C(Nc1ccc(F)cc1)C1CC2CCC1C2 (configuration not stated) the results were tim23-1 inh 17, TIM10 inh -3, SKKanGAS inh -1, tim10-1 inh 19 and NALP3 yeast inh 21.
`Cc1cccc(N2CCN(C(=O)CCC(=O)N3Cc4ccccc4Oc4ncccc43)CC2)c1C` gave tim23-1 inh 26, TIM10 inh -12, SKKanGAS inh 6, tim10-1 inh 54*, NALP3 yeast inh 18 and tim10-1 confirm -20.
For CCN1CCN(Cc2ccc(NC(=O)c3cc(NC(=O)c4ccc5n[nH]nc5c4)cc(OC)c3)cc2C(F)(F)F)CC1 the results were tim23-1 inh -1, TIM10 inh -4, SKKanGAS inh -2, tim10-1 inh 0 and NALP3 yeast inh 9.
Screening O=C1C2C3C=CC(CO)(O3)C2C(=O)N1c1ccccc1-c1ccccc1 (configuration not stated) returned tim23-1 inh -5, TIM10 inh 19, tim10-1 inh 53*, NALP3 yeast inh -22 and tim10-1 confirm 87*.
Screening CCC(C(=O)NC1CCCCC1)N(Cc1cccs1)C(=O)CCC(=O)Nc1cc(C)on1 (configuration not stated) returned tim23-1 inh 9, TIM10 inh -14, SKKanGAS inh 1, tim10-1 inh 13 and NALP3 yeast inh 4.
Screening C=CCc1ccc(O)c(-c2ccc(O)c(CC=C)c2)c1 returned tim23-1 inh 47, TIM10 inh 34, SKKanGAS inh 15, tim10-1 inh 45*, NALP3 yeast inh -6 and tim10-1 confirm 48*.
Screening O=C(N/N=C/c1ccccc1Br)c1cccc(S(=O)(=O)N2CCOCC2)c1 returned tim23-1 inh 2, TIM10 inh 10, tim10-1 inh 16 and NALP3 yeast inh 1.
`O=C(CCCN1C(=O)c2ccccc2C1=O)Nc1ccc(S(=O)(=O)N2CCCCC2)cc1` gave tim23-1 inh 31, TIM10 inh 9, SKKanGAS inh -1, tim10-1 inh 41*, NALP3 yeast inh -9 and tim10-1 confirm 32*.
Screening Clc1cccc(/C=N/Nc2ncnc3ccccc23)c1 returned tim23-1 inh 35, TIM10 inh 39, SKKanGAS inh 5, tim10-1 inh 40*, NALP3 yeast inh 21 and tim10-1 confirm 18.
`CCOC(=O)C1CCCN(C2CC(=O)N(c3cccc(C(F)(F)F)c3)C2=O)C1` (configuration not stated) gave tim23-1 inh 33, TIM10 inh 31, SKKanGAS inh 0, tim10-1 inh 56*, NALP3 yeast inh 4 and tim10-1 confirm 42*.
For Cc1cccc(N2CCN(C(=O)c3ccc(CS(=O)Cc4ccc(Cl)cc4)o3)CC2)c1C (configuration not stated) the results were tim23-1 inh 38, TIM10 inh 24, SKKanGAS inh 17, tim10-1 inh 54*, NALP3 yeast inh 11 and tim10-1 confirm 7.
CCOc1cccc(-c2nnc3sc(C4CCCCC4)nn23)c1 was read as tim23-1 inh 40, TIM10 inh 31, SKKanGAS inh -3, tim10-1 inh 41*, NALP3 yeast inh -20 and tim10-1 confirm 13.
`S=c1[nH]cc(-c2ccccc2)n1-c1ccccc1` gave tim23-1 inh 3, TIM10 inh -5, SKKanGAS inh -2, tim10-1 inh 44*, NALP3 yeast inh 9 and tim10-1 confirm 1.
`COc1ccc(Cl)cc1C(=O)NNC(=O)C1CCCO1` (configuration not stated) gave tim23-1 inh 0, TIM10 inh 2, tim10-1 inh -3 and NALP3 yeast inh 2.
`CC(=O)Nc1ccc2sccc2c1` gave tim23-1 inh 19, TIM10 inh -9, SKKanGAS inh -17, tim10-1 inh -5 and NALP3 yeast inh 4.
`O=C(/C=C/c1ccco1)Nc1ccccc1N1CCCC1` gave tim23-1 inh 40, TIM10 inh 39, SKKanGAS inh 0, tim10-1 inh 53*, NALP3 yeast inh 17 and tim10-1 confirm 46*.
Cc1ccc(C(C)C)c(OCC(=O)Nn2c(=O)[nH]c3ccccc3c2=O)c1 was read as tim23-1 inh 16, TIM10 inh -11, SKKanGAS inh 18, tim10-1 inh 16 and NALP3 yeast inh 7.
Cc1ccc(Sc2nnc(Cc3ccccc3)c3ccccc23)cc1 was read as tim23-1 inh 34, TIM10 inh 24, SKKanGAS inh 17, tim10-1 inh 41*, NALP3 yeast inh 22 and tim10-1 confirm 27.
For CC1(C)CC2CC(C)(CN2S(=O)(=O)c2cccc(N)c2)C1 (configuration not stated) the results were tim23-1 inh 27, TIM10 inh 35, SKKanGAS inh -9, tim10-1 inh 48*, NALP3 yeast inh 2 and tim10-1 confirm 39*.
For CN1CCN(c2cc(N3CCc4ccccc4C3)c(F)cc2[N+](=O)[O-])CC1 the results were tim23-1 inh 34, TIM10 inh 30, SKKanGAS inh 1, tim10-1 inh 48*, NALP3 yeast inh 15 and tim10-1 confirm 39*.
Screening Cc1ccc(C(C)C)c(OCC(=O)Nn2c(C)nc3ccccc3c2=O)c1 returned tim23-1 inh 49, TIM10 inh 23, SKKanGAS inh -7, tim10-1 inh 47*, NALP3 yeast inh 8 and tim10-1 confirm 28.
CCN(C(=O)COC(=O)C1CCN(S(=O)(=O)c2ccc3c(c2)OCCO3)CC1)C1CCCCC1 was read as tim23-1 inh 23, TIM10 inh 11, SKKanGAS inh -3, tim10-1 inh 17 and NALP3 yeast inh 1.
`Nc1[nH]nc2c1NN(c1ccc(Cl)cc1Cl)N2` gave tim23-1 inh 44, TIM10 inh 25, SKKanGAS inh -2, tim10-1 inh 16 and NALP3 yeast inh 4.
For O=C(NCCO)c1cc2c([nH]c3ccccc32)c(-c2ccc(F)cc2)n1 the results were tim23-1 inh 34, TIM10 inh 29, SKKanGAS inh 21, tim10-1 inh 29 and NALP3 yeast inh 7.
`CC1CCCCC1NC(=O)NC(=O)CCl` (configuration not stated) gave tim23-1 inh 41, TIM10 inh 15, SKKanGAS inh -10, tim10-1 inh 46*, NALP3 yeast inh -33 and tim10-1 confirm 31.
